D3 ag = activates the human D3 dopamine receptor. D3R DiscoveRx beta-arrestin cells, luminescence, 90 min. max activation, %. 410,000 compounds, 0.58% hits. AID 652048; in the data active = max activation above about 30%
Target sequence (P35462 whole entry, looked up): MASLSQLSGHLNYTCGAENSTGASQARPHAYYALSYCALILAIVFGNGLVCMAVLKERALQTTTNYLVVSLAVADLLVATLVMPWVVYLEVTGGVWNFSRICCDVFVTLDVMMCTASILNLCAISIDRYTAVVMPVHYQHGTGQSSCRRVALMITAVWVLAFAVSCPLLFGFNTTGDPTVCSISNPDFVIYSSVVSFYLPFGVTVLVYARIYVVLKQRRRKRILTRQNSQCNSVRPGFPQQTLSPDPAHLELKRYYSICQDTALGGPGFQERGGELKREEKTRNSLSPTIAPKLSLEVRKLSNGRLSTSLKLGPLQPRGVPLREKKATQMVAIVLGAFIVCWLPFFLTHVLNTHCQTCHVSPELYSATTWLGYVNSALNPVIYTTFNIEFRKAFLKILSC
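Cells at 1500/well, incubated overnight, then treated with pinned compounds (dopamine as control) for 90 min at 37 degrees C. DiscoveRx reagent added for 30 - 60 minutes at room temperature; luminescence read.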
DRD3 antagonist = antagonists of human D3 dopamine receptor | P35462 | max response, negative = inhibition, % | D3R cells, DiscoveRx beta-arrestin luminescence, antagonist mode; hits give low values | AID 652054 | 360,000 compounds, 2.5% hits; in the data active = max response below about -50%; inconclusive = no clear call, values can overlap the other calls
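Cells plated overnight at 1500 cells/well, then exposed to library compounds with dopamine controls for 90 minutes at 37 degrees C. DiscoveRx reagent added for 30–60 minutes at room temperature; luminescence read, quantitative HTS format.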
TGFb SMAD3 inh = inhibitors of TGF-b signaling; HepG2 CAGA-GFP TGF-b/SMAD3 reporter, GFP fluorescence, 18 h; TGF-beta stimulated, 500 pg/mL final; Potency, µM (titrated, usually from 46.1 µM), actives largely listed as inhibitors; 410,000 compounds, 1.2% hits; also: nearly all actives have a fitted effect of over 65% in size
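Inhibition was scored as loss of TGF-beta-induced (500 pg/mL final, 18 hours, 37 degrees C) GFP in HEPG2 cells carrying a CAGA-GFP reporter, in DMEM with 1% FBS. Well GFP was summed per cell; Activity was normalised to unstimulated and stimulated DMSO wells, then concentration-response fitting.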
ATXN2 expr inh = inhibitors of ATXN2 expression; Potency, µM (titrated, usually from 57 µM), most hits filed as inhibitors; AID 1745845; 360,000 compounds, 0.72% hits; HEK-293 ATXN2-luciferase reporter, luminescence, 24 h; also: nearly all actives have a fitted effect of over 55% in size
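ATXN2-luciferase reporter cells (luciferase flanked by upstream and downstream ATXN2 gene portions) were treated 24 h at 37 °C with compounds at up to 57 uM. SteadyGlo luminescence gave expression; GF-AFC fluorescence gave viability.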
HepG2 tox-1 = kills HepG2 cells in TGF-b inhibitor counter-screen. AID 588856. HepG2 CAGA-GFP viability, ATP luminescence, 18 h. Potency, µM (top dose mostly 46.1 µM), hits mostly cytotoxic. 410,000 compounds, 0.76% hits
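HepG2 CAGA-GFP cells (1000/well, DMEM with 1% FBS) received compound, then TGF-beta at 500 pg/mL final, and were incubated 18 hours at 37 degrees C. Viability was read by CellTiter-Glo luminescence. Media-only wells were set as complete cell-killing and DMSO as no toxicity.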
S2 tox = viability counter-screen for ATXN expression inhibitors; S2 cells (HEK-293 line with an ATXN2-luciferase reporter) viability, CellTiter-Fluor protease fluorescence, 24 h; Potency, µM (doses to about 56.7 µM), most hits filed as cytotoxic; 400,000 compounds, 0.49% hits; AID 651635; also: nearly all actives have a fitted effect of over 40% in size
TGFb CAGA inh = TGF-b pathway inhibition, cherry-pick retest; 1,600 compounds, 63% hits; shares compounds with TGFb SMAD3 inh; Potency, µM (titrated, usually from 46.1 µM), usual class: inhibitors; AID 720534; HepG2 CAGA-GFP TGF-b reporter, GFP fluorescence, 18 h; cells stimulated with TGF-beta, 500 pg/mL; also: nearly all actives have a fitted effect of over 65% in size
HepG2 tox-2 = HepG2 cytotoxicity, TGF-b inhibitor counterscreen; shares compounds with TGFb SMAD3 inh; HepG2 CAGA-GFP viability, ATP luminescence, 18 h; cells stimulated with TGF-beta, 500 pg/mL; Potency, µM (top dose mostly 46.1 µM), actives largely listed as inhibitors; 1,600 compounds, 27% hits; AID 720535; also: nearly all actives have a fitted effect of over 70% in size
TGFb CCL64 inh = TGF-b inhibition, CCL64 orthogonal assay; shares compounds with TGFb SMAD3 inh; CCL64 CAGA-GFP reporter, TGF-b stimulated, GFP fluorescence, 18 h; Potency, µM (doses to about 46.1 µM), hits mostly inhibitors; 1,600 compounds, 41% hits; also: nearly all actives have a fitted effect of over 65% in size
TGFb COP inh = blocks TGF-b signaling in HepG2 COP reporter. HepG2 COP-GFP TGF-b reporter, GFP fluorescence, 18 h; cells stimulated by added recombinant TGF-beta. AID 720537. Potency, µM (series often up to 46.1 µM), actives largely listed as inhibitors. 1,600 compounds, 3% hits. shares compounds with TGFb SMAD3 inh; also: nearly all actives have a fitted effect of over 70% in size
Numbers stand for hits. The list is not random: actives were taken first. Their share in the collection is about 4.8%. Unless noted, calls follow the shape of the dose curve; as a rule, active = well fitted curve in the direction sought with a large enough effect; inconclusive = small, poorly fitted or top-dose-only effect, or another doubt; inactive = no such curve, though single readings can be large; an effect the other way counts as inactive or inconclusive.

For COc1cccc(-c2ccnc(-n3ncc(C(=O)NCC(C)(C)CN(C)C)c3C)n2)c1 the results were S2 tox inactive.
For CC[C@H](C)[C@@H](CN[C@H](CCCCNC)CNC)NCC1CCCC1 the results were D3 ag inactive, DRD3 antagonist inactive, TGFb SMAD3 inh inactive, ATXN2 expr inh inactive, HepG2 tox-1 inactive and S2 tox inactive.
Screening N#CC(c1cccc(Cl)c1)c1ccc2c(C(F)(F)F)cc(C(F)(F)F)nc2n1 (configuration not stated) returned D3 ag inactive, DRD3 antagonist inactive, TGFb SMAD3 inh 1.3µM, ATXN2 expr inh 2.5µM, HepG2 tox-1 inactive, S2 tox 5.6µM, TGFb CAGA inh 0.37µM, HepG2 tox-2 1.3µM, TGFb CCL64 inh 1.2µM and TGFb COP inh inactive.
For Cc1c(C(=O)N(C)C2CCOC2)sc2ncnc(NCc3ccc4c(c3)OCO4)c12 (configuration not stated) the results were S2 tox inactive.
`COc1cccc(CCNc2ncnc3c2nnn3C)c1` gave D3 ag inactive, TGFb SMAD3 inh inconclusive and HepG2 tox-1 inactive.
CCOC(=O)CNC(=O)CSc1nnc(Cn2c(=O)sc3ccccc32)n1-c1ccccc1C was read as D3 ag inactive, DRD3 antagonist inactive, TGFb SMAD3 inh inconclusive, ATXN2 expr inh inactive, HepG2 tox-1 inactive, S2 tox inactive, TGFb CAGA inh inconclusive, HepG2 tox-2 inactive, TGFb CCL64 inh inactive and TGFb COP inh inactive.
For CC(C)c1c(C(=O)N(C)C2CCN(C)CC2)cnn1-c1nccc(-c2ccco2)n1 the results were S2 tox inactive.
COc1cc(C(=O)Oc2ccccc2/C=N/NC(=O)c2ccc(C)cc2)cc(OC)c1OC was read as D3 ag inactive, DRD3 antagonist inactive, TGFb SMAD3 inh 13µM, ATXN2 expr inh inactive, HepG2 tox-1 inactive, S2 tox inconclusive, TGFb CAGA inh inconclusive, HepG2 tox-2 inconclusive, TGFb CCL64 inh inactive and TGFb COP inh inactive.
For COc1ccc(/C=N/n2cnc3c([nH]c4ccc(F)cc43)c2=O)cc1CN1CCCC1 the results were D3 ag inactive, DRD3 antagonist inactive, TGFb SMAD3 inh 7.1µM, HepG2 tox-1 7.1µM, S2 tox inactive, TGFb CAGA inh 16µM, HepG2 tox-2 23µM, TGFb CCL64 inh 23µM and TGFb COP inh inconclusive.
Screening O=C(CSc1ccc(Cl)cc1)NC1CCCC1 returned D3 ag inactive, DRD3 antagonist inactive, TGFb SMAD3 inh inactive, ATXN2 expr inh inactive, HepG2 tox-1 inactive and S2 tox inactive.
C/C(=C\C(=O)c1ccc(Br)cc1)Nc1cccc(Cl)c1 was read as D3 ag inactive, DRD3 antagonist inactive, TGFb SMAD3 inh inactive, ATXN2 expr inh inactive, HepG2 tox-1 inactive and S2 tox inactive.
For O=C(CC1NCCNC1=O)Nc1ccccc1F (configuration not stated) the results were D3 ag inactive, TGFb SMAD3 inh inactive, ATXN2 expr inh inactive, HepG2 tox-1 inactive and S2 tox inactive.
O=C(C[n+]1cccc(Br)c1)c1ccc(Br)cc1 was read as TGFb SMAD3 inh inconclusive and HepG2 tox-1 inactive.
Screening COc1cc(Cl)ccc1OCc1cc(C(=O)N(C)Cc2cccc3cnccc23)no1 returned D3 ag inactive, DRD3 antagonist inactive, TGFb SMAD3 inh 11µM, ATXN2 expr inh inactive, HepG2 tox-1 inactive, S2 tox inactive, TGFb CAGA inh 15µM, HepG2 tox-2 inconclusive, TGFb CCL64 inh inconclusive and TGFb COP inh inactive.
Screening O=C(CSc1nnc(COc2ccccc2)o1)c1ccccc1 returned D3 ag inactive, DRD3 antagonist inconclusive, TGFb SMAD3 inh inactive, ATXN2 expr inh inactive, HepG2 tox-1 inactive and S2 tox inactive.
Screening CC1=Nc2ccccc2/C1=C\c1sc(Nc2ccc(C)cc2)nc1O returned D3 ag inactive, DRD3 antagonist -54, TGFb SMAD3 inh 11µM, ATXN2 expr inh inactive, HepG2 tox-1 inactive, S2 tox inconclusive, TGFb CAGA inh 5.2µM, HepG2 tox-2 inconclusive, TGFb CCL64 inh 5.2µM and TGFb COP inh inactive.
Screening CCC(C(=O)Oc1c(C(C)C)cccc1C(C)C)c1ccccc1 (configuration not stated) returned D3 ag inactive, DRD3 antagonist inactive, TGFb SMAD3 inh inconclusive, ATXN2 expr inh inactive, HepG2 tox-1 inactive, S2 tox inactive, TGFb CAGA inh inconclusive, HepG2 tox-2 inactive, TGFb CCL64 inh 21µM and TGFb COP inh inactive.
Screening CC1=C(CO)C(=O)OC([C@@H](C)C2CC[C@H]3C4C[C@H]5O[C@]56[C@@H](O)C=CC(=O)[C@]6(C)C4CC[C@]23C)C1 (some centres not stated) returned D3 ag inactive, DRD3 antagonist -136, TGFb SMAD3 inh 2.8µM, ATXN2 expr inh 3.2µM, HepG2 tox-1 inactive, S2 tox 5.6µM, TGFb CAGA inh 0.58µM, HepG2 tox-2 2.3µM, TGFb CCL64 inh 1.2µM and TGFb COP inh inconclusive.
COc1ccc2cc([C@H](C)C(=O)N(C)Cc3ccccc3N3CCCC3)ccc2c1 was read as D3 ag inactive, DRD3 antagonist inactive, TGFb SMAD3 inh 10µM, ATXN2 expr inh inactive, HepG2 tox-1 inactive, S2 tox inactive, TGFb CAGA inh 8.2µM, HepG2 tox-2 inconclusive, TGFb CCL64 inh inconclusive and TGFb COP inh inactive.
O=C(CN1CCc2ccccc2C1)Nc1ccc(F)cc1 was read as D3 ag inactive, DRD3 antagonist inactive, TGFb SMAD3 inh inactive, ATXN2 expr inh inactive, HepG2 tox-1 inactive and S2 tox inactive.

Bioassay records as filed in PubChem BioAssay.
